The test system of this experiment is Purinergic P2X (rabbit). Description: PubChem AID 1788. The note with it: MDS Pharma lead profiling panel, radioligand binding, at 10 µM, stronger effect = higher value.

Here are results for one compound from PubChem BioAssay AID1788 (Vanderbilt High Throughput Screening Facility, 2009).

A number with no mark means an inactive call. The rule behind the calls is not given here.

In the case of `CCOC(=O)N1CCC(NCCNC(=O)c2ccccc2C)CC1`, the inhibition was 2%.
